Assay outcomes deposited in PubChem BioAssay by several laboratories.
Most compounds without a hit are left out; they make up all but 4.1% or so of the library.
GDH-TPI counter = GDH-TPI coupling enzyme inhibitors, primary screen, artefact control for M. tuberculosis FBA inhibitor project, biochemical, absorbance, full deck; inhibition, % at 4.8 µM; GDH-TPI coupled enzyme counterscreen, NADH absorbance; actives 1.2% (n = 360,000); in the data active = inhibition above about 30%
RecA splice inh = Mtb RecA intein splicing inhibitors, primary screen, biochemical, fluorescence, HTS; AID 2221, 2009; inhibition, % (no concentration beside the values); cell-free RecA intein splicing; Protein RecA (Mycobacterium tuberculosis (strain ATCC 25618 / H37Rv)), P9WHJ3; actives 0.75% (n = 290,000); in the data active = inhibition above about 30%
FBA Mtb inh = Mtb FBA enzyme inhibitors, primary screen, biochemical, fluorescence, strain H37Rv | actives 2.3% (n = 360,000) | inhibition, % at 1 µM | Fructose-bisphosphate aldolase (Mycobacterium tuberculosis (strain ATCC 25618 / H37Rv)), … | purified M. tuberculosis FBA, fluorescence read-out | AID 588726, 2011; in the data active = inhibition above about 27%
Mtb UGM inh = M. tuberculosis UGM enzyme inhibitors, primary screen, biochemical, fluorescence polarization, single point; purified UGM, fluorescence polarization probe displacement; inhibition, % at 10 µM; actives 0.06% (n = 320,000); AID 504406, 2011; in the data active = inhibition above about 10%, passing the limit was not always enough
Vc quorum ag = inducers of Vibrio cholerae quorum light production without autoinducers, primary screen, BH1578 luxS cqsA deficient, single point; AID 588436, 2011; actives 0.16% (n = 350,000); activation, % at 18.7 µM; V. cholerae BH1578 lux reporter, luminescence, 6 h; in the data active = activation mostly above about 9.7%, no sharp cut-off
Rv3671c protease = Rv3671c serine protease inhibitors, primary screen, biochemical, fluorescence polarization, M. tuberculosis H37Rv; P9WHR9; inhibition, % at 5.96 µM; actives 0.048% (n = 320,000); in the data active = inhibition above about 38%;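 also: extracellular domain of Rv3671c used as enzyme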
Target sequence (P9WHR9 whole entry, looked up, the tested form may be a part): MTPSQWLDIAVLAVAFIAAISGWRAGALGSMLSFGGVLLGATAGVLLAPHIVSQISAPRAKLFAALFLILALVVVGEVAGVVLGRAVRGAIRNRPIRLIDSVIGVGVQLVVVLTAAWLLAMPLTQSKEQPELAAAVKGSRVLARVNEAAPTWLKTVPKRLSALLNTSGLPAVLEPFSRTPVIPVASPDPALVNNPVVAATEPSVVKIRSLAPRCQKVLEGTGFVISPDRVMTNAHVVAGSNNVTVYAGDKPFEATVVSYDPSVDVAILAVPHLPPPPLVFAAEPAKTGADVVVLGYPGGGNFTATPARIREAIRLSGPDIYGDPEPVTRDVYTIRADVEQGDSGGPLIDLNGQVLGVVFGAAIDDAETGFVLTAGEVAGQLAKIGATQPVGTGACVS
Of the large screens only hits and unclear results are named; the others gave an inactive call; ! = a repeat was not active.

O=C(Nc1ccccc1Cl)NC1(C(=O)N2CCC(O)CC2)CCCCC1	none
COc1cccc(C(=O)Oc2ccccc2/C=C\C(=O)c2cc3ccccc3o2)c1	GDH-TPI counter 31 (no result: Mtb UGM inh, Rv3671c protease)
CC(C)=CCN1CCN(Cc2cccc3nonc23)CC1CCO (configuration not stated)	none
Nc1nonc1-n1nnc(C(=O)N/N=C/c2ccc(Br)cc2)c1CSC1=NCCS1	RecA splice inh 31 (no result: Mtb UGM inh)
Cc1ccc(S(=O)(=O)N(C)c2nc3ccccc3[nH]c2=S)cc1	none
COCCCn1c(N)c(C(=O)OC(C)COC)c2nc3ccccc3nc21 (configuration not stated)	FBA Mtb inh active
Cc1ccccc1-n1c(C)nnc1SC(C)C(=O)NCC1CCCO1 (configuration not stated)	none (no result: RecA splice inh, Mtb UGM inh)
CCOc1ccc(N2C(N)=NC(N)=NC2(C)C)cc1	none
COCCN1Cc2cc(=O)n3c([nH]c4ccccc43)c2C1=N	FBA Mtb inh active
Cc1cc(C)[n+](-c2ccc(F)cc2)c2[nH]c(=O)[nH]c(=O)c12	FBA Mtb inh active
CCC1CCCCN1C(=O)CCC(=O)Nc1nnc(C(F)(F)F)s1 (configuration not stated)	none
Cc1cccc(/C=N/NC(=O)C(C)Nc2cccc3ccccc23)n1 (configuration not stated)	RecA splice inh 75
Cc1cc(=O)oc2cc(OCC(=O)NCc3ccco3)ccc12	none
O=C(Cc1ccc(NC(=O)C2CCN(C(=O)C3CCC3)CC2)cc1)Nc1cccc(C(=O)N2CCCCC2)c1	none (no result: RecA splice inh, Mtb UGM inh, Rv3671c protease)
COc1ccc(C2Nc3cc(OC)ccc3-n3cccc32)cc1 (configuration not stated)	GDH-TPI counter 34
CCOc1ccccc1-c1ccc(C(=O)NCc2ccccc2)o1	FBA Mtb inh active
COc1ccc2cc(C(=O)N/N=C/c3cc(OC)c(OC)c(OC)c3)[nH]c2c1	GDH-TPI counter 49
O=C1C2C3C=CC(C3)C2C(=O)N1CNc1ccc(O)cc1 (configuration not stated)	RecA splice inh 62 (no result: GDH-TPI counter, FBA Mtb inh, Vc quorum ag)
COC(=O)c1ccc2cc(F)cc(C)c2n1	none (no result: GDH-TPI counter, RecA splice inh, Mtb UGM inh, Vc quorum ag, Rv3671c protease)
Cc1ccc(-c2sc(-c3ccccc3)nc2CC(=O)Nc2ccccc2F)cc1	none
Nc1ccc(-c2cnc(-c3ccc(N)cc3)nc2)cc1	GDH-TPI counter 67
Cc1c(Cc2ccccc2)c(=O)n2c([nH]c3ccccc32)c1C#N	FBA Mtb inh 133
COc1ccc2[nH]c3c(=O)n(CCc4ccccc4)cnc3c2c1	FBA Mtb inh 95
CCOC(=O)N1CCC2(CC1)C(C#N)=C(N)Oc1c2c(C)nn1-c1cccc(Cl)c1	RecA splice inh 63
Nc1nc(N)c2nc(-c3ccccc3)c(N)nc2n1	GDH-TPI counter 33 (no result: FBA Mtb inh, Mtb UGM inh)
COC(=O)c1c(C#N)c(N)nc2c1CCCC2	FBA Mtb inh 125
CCOc1cc(S(=O)(=O)NCc2ccc(OC)cc2)c(OCC)cc1-n1cnnn1	none
COc1ccc(CCNC(=O)C2CCN(S(=O)(=O)c3ccc(NC(C)=O)cc3)CC2)cc1OC	none
CCOc1cc(/C=N\Nc2ncc(F)c(N3CCOCC3)n2)ccc1Oc1nc(Cl)ncc1F	GDH-TPI counter 33
CN(C)CC(C)(C)CN=Cc1c(O)[nH]c2ccccc12	GDH-TPI counter 35
Cc1ccc(S(=O)(=O)Oc2ccccc2/C=N/Nc2ccc(C(=O)O)cc2)cc1	GDH-TPI counter 51
CC(=O)Oc1ccccc1Cn1c(C)c(C(=O)NCc2ccc(F)cc2)sc1=O	none (no result: RecA splice inh, Mtb UGM inh, Rv3671c protease)
O=S1(=O)C[C@H](N2CCC[C@@H]2CO)[C@@H](COCc2ccccc2)N1	none (no result: GDH-TPI counter, RecA splice inh, Mtb UGM inh, Vc quorum ag, Rv3671c protease)
CCn1cc(CN2CCC(C(=O)Nc3ccc(Oc4ccccc4F)cc3)CC2)cn1	none (no result: RecA splice inh, Mtb UGM inh, Rv3671c protease)
COC(=O)c1cccc(Cn2c(Cl)c(/C=N/Nc3ccccc3C)sc2=O)c1	none
CC(/C=C/c1ccc2c(c1)OCO2)=N/NC(=O)c1ccc(C)nc1	GDH-TPI counter 36
Cc1ccccc1N/N=C/c1sc(=O)n(Cc2cccc(C(=O)O)c2)c1Cl	GDH-TPI counter 39
CCc1cc(=O)oc2c3c(cc(OCC(=O)NCc4ccccn4)c12)OC(C)(C)CC3	FBA Mtb inh 189
CSc1ncc(Cl)c(C(=O)Nc2nnc(SC/C=C/c3ccccc3)s2)n1	none
CCCCNc1ccc2nsnc2c1[N+](=O)[O-]	none
O=C1N/C(=N\N=C\c2ccco2)SC1Cc1ccccc1[N+](=O)[O-] (configuration not stated)	GDH-TPI counter 37.6
CN(C)CCCNC(=O)c1cccc(-c2ccc3nccn3c2)c1	none (no result: RecA splice inh, Mtb UGM inh, Rv3671c protease)
O=C(COC(=O)CN1C(=O)NC2(CCCC2)C1=O)NCc1ccc(Cl)cc1Cl	Mtb UGM inh 11 (no result: RecA splice inh, Vc quorum ag)
COC(=O)C1CSC(C(=O)OC)N1C(=O)Nc1ccc(Cl)cc1 (configuration not stated)	FBA Mtb inh 103
CCOc1ccc(NC(=O)CN(C)C(=O)c2cc(C)nc3ccccc23)cc1OCC	none (no result: RecA splice inh)
O=C(Cc1c(Cl)cccc1Cl)NCCc1ccc(Cl)cc1	none
O=C(COc1ccccc1F)Nc1nnc(-c2ccncc2)s1	none
Cc1ccccc1NC(=O)c1cc2ccccc2o1	none (no result: RecA splice inh)
CC(=O)Nc1ccc(NC(=O)CN(c2ccc(C(C)C)cc2)S(=O)(=O)c2ccccc2)cc1	none
Nc1nc2nc(-c3cccs3)cc(C(F)(F)F)n2n1	FBA Mtb inh active
COCCOC(=O)C1=C(C)NC2=C(C(=O)CC(C)(C)C2)C1c1ccc2c(c1)OCO2 (configuration not stated)	none (no result: RecA splice inh)
COC(=O)c1ccc2c(CCO)c[nH]c2c1	FBA Mtb inh active
